Results taken from PubChem BioAssay (NCATS).
Records with an inconclusive call do not appear. Calls of active or inactive are those of the source. Calls come from the whole dose curve; as a rule, active = well fitted cell-killing curve with a large enough effect; inconclusive = small, poorly fitted or top-dose-only effect, or effect the other way; inactive = no such curve, though single readings can be large or run the other way.

Assay: Viability qHTS for spleen associated tyrosine kinase inhibitor (SYKi) drug resistant MV4-11 cells (AID 1963824); note: nearly all actives have a fitted effect of over 35% in size
Details: SYKi-resistant MV4-11 viability, CellTiter-Glo, 72 h; series mostly up to 45 µM; viability, % of control: at the top concentration
Outline: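 SYK-inhibitor-resistant MV4-11 AML cells were seeded at 500 per well onto compound and cultured 72 hours (37 °C, 5% CO2). CellTiter-Glo was then added, and after 10 min at room temperature, luminescence gave viability.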
Potency is the fitted concentration of half-maximal effect.

SMILES | Potency | viability, % of control
Cc1cc(Nc2nc(-c3ccccc3)nc3ccccc23)n[nH]1 | 0.366 µM (active) | 
CC[C@@H]1[C@H]2CCCCN3C(=O)C[C@H]([C@@H]4[C@H]1OC(=O)[C@H]4C)[C@@H]23 |  | 77.3% (inactive)
COc1cccc(N2CCN(C3=Nc4c(F)cccc4[C@H](CC(=O)O)N3c3cc(C(F)(F)F)ccc3OC)CC2)c1 | 18.4 µM (active) | 
O=C(O)c1ccnc2cc(C(OCC3CCC(F)(F)CC3)c3ccccc3Cl)[nH]c12 (centres undefined) |  | 9.82% (inactive)
CC1CCC2C(C)(C)C(O)CCC2(C)C12Cc1c(O)cc3c(c1O2)CN(C(CCC(N)=O)C(=O)O)C3=O (centres undefined) |  | 79.1% [at 17.3 µM] (inactive)
CC(C)S(=O)(=O)NC[C@H](C)c1ccc(-c2ccc(CCNS(C)(=O)=O)cc2)cc1 | 2.31 µM (active) | 
C=C1C[C@@H]2CC[C@@]34C[C@H]5O[C@H]6[C@@H](O3)[C@H]3O[C@H](CC[C@@H]3O[C@H]6[C@H]5O4)CC(=O)C[C@@H]3[C@@H](OC)[C@@H](C[C@H](O)CN)O[C@H]3C[C@H]3O[C@@H](CC[C@@H]1O2)C[C@@H](C)C3=C | 0.0005 µM (active) | 
CSCC1OC(n2cnc3c(N)ncnc32)C(O)C1O (centres undefined) |  | 76.5% (inactive)
CCC/C=C/C(=O)O[C@H]1CC(C)(C)CC2[C@@]13[C@H](O)C[C@]1(C)[C@@]2(CCC2[C@@]4(C)CC[C@H](O[C@@H]5O[C@H](C(=O)O)[C@@H](O)[C@H](O[C@@H]6O[C@H](CO)[C@H](O)[C@H](O)[C@H]6O[C@@H]6O[C@@H](C)[C@H](O)[C@@H](O)[C@H]6O[C@@H]6OC[C@](O)(CO)[C@H]6O)[C@H]5O[C@@H]5O[C@H](CO)[C@H](O)[C@H](O)[C@H]5O)C(C)(C)C4CC[C@]21C)O[C@H]3O (some centres undefined) | 2.75 µM (active) | 
